# Screening data deposited in PubChem BioAssay by several laboratories.
# MazEF act – MazEF (E. coli) toxin RNase activation; P0AE70; FAM/BHQ RNA-DNA oligo cleavage fluorescence, 5 h; activation, % at 20 µM; 0.32% of 350,000 active; AID 504720; in the data active = activation above about 50%
# Target sequence (P0AE70 whole entry, looked up): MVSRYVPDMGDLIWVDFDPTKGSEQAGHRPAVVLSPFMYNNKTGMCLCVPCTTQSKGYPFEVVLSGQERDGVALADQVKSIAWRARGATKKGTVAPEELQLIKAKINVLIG
# GDH-TPI counter-1 – inhibits GDH-TPI coupling enzymes, artifact for Mtb FBA screen; GDH-TPI coupled enzyme counterscreen, NADH absorbance; inhibition, % at 4.8 µM; 1.2% of 360,000 active; in the data active = inhibition above about 30%
# FBA Mtb inh – inhibitors of M. tuberculosis fructose-bisphosphate aldolase; P9WQA3; purified M. tuberculosis FBA, fluorescence read-out; inhibition, % at 1 µM; 2.3% of 360,000 active; AID 588726
# Target sequence (P9WQA3 whole entry, looked up): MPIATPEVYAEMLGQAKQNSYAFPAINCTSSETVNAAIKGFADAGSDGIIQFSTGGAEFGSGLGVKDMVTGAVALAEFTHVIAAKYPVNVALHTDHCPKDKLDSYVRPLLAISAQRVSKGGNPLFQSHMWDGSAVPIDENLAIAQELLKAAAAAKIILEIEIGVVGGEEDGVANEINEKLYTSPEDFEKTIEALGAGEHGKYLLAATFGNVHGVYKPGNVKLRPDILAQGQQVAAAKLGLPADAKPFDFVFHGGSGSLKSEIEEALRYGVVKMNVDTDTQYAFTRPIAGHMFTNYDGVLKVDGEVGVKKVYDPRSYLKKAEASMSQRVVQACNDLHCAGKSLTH
# CCHFV vOTU inh – blocks the CCHF virus ovarian tumor domain protease; CCHFV vOTU protease, Pep-AMC fluorescence; inhibition, % at 11.5 µM; 0.55% of 370,000 active; AID 651958; in the data active = inhibition above about 30%
# Mtb betalactam – beta-lactam sensitization of Mtb H37Rv; 0.27% of 330,000 active; M. tuberculosis H37Rv growth with meropenem, percent inhibition; inhibition, % at 25 µM; AID 434955; call rule not given here;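 also: growth measured after seven days incubation then overnight dye step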
# Mtb FBA confirm – Mtb FBA inhibition, confirmed. shares compounds with FBA Mtb inh. purified M. tuberculosis FBA, fluorescence read-out. inhibition, % at 1 µM. 78% of 5,600 active. AID 651616
# GDH-TPI counter-2 – inhibits GDH-TPI coupling enzymes, flagging Mtb FBA hits | 81% of 5,600 active | inhibition, % at 1 µM | GDH-TPI coupled enzyme counterscreen, fluorescence | shares compounds with FBA Mtb inh; in the data active = inhibition above about 10%
# A number is an active result; 0 = inactive; - = no result shown; + = active, no number. Rows were chosen to be rich in hits. Some 4% of all compounds tested hit in one or more screens of this group. Rule as the data show it, unless noted: active = inhibition above about 27%; inactive = the rest.
SMILES,MazEF act,GDH-TPI counter-1,FBA Mtb inh,CCHFV vOTU inh,Mtb betalactam,Mtb FBA confirm,GDH-TPI counter-2
Nc1ccc2oc3ccccc3c2c1,0,0,27.2,0,0,0,0
CC(NC(=O)COC(=O)C1CCN(c2ccc(C(F)(F)F)cn2)CC1)c1ccccc1 (stereo not given),0,0,0,0,-,-,-
Cc1ccc(-n2c(SCc3cccc(F)c3)nc3ccccc3c2=O)cc1,-,-,-,0,-,-,-
COc1ccc2oc(=O)c(C(=O)NCC3CCCO3)cc2c1 (stereo not given),0,0,64,0,0,79,59
C=CCn1cc(-c2cccc(Cl)c2)cc(C#N)c1=O,0,0,28,0,0,69,48
Cc1cc2c(c(=O)n1CC1CCCO1)C(c1ccco1)C(C#N)=C(N)O2 (stereo not given),0,0,31.6,0,0,40.8,37.9
Cc1cccn2c(=O)c3cc(C(=O)NCCCN4CCCC4=O)n(C)c3nc12,0,0,107.9,0,0,0,0
COc1ccc(-c2oc3ccccc3c2C(=O)Oc2ccccc2)cc1,0,0,91,0,0,29,27
CCOC(=O)c1cc(-c2ccc(C)cc2)nc2nc(SC)[nH]c(=O)c12,0,0,39.9,0,0,150.6,158.8
C=CCOC(=O)N[C@@H](c1coc2ccccc2c1=O)[C@@H](C)/C=C/CC(=O)OC,-,-,-,0,-,-,-
CC(=O)Nc1ccc(-c2ccnc3c2CC(C(=O)NCC2CCOCC2)O3)cc1 (stereo not given),-,0,0,0,-,-,-
COc1ccc(CCN(C)C(=O)c2cc(=O)c3ccccc3o2)cc1OC,0,0,50,0,0,0,0
Cc1ccc2[nH]c3c(=O)n(N)c(C)nc3c2c1,0,0,40.9,0,0,39.4,26.9
CC(C)N1Cc2nnn(Cc3ccccc3)c2-c2cc(N3CCCC3)ccc2S1(=O)=O,-,-,-,0,-,-,-
CC(C)C[C@H]1COc2cccc(F)c2S(=O)(=O)N1C,-,-,-,0,-,-,-
Cc1cc(=O)oc2cc(OCC(=O)OCC(=O)N3CCC(C)CC3)ccc12,0,0,42,0,0,182,131
CCCn1c(=O)[nH]c(=O)c2c1nc(-c1ccc(OC(F)(F)C(F)C(F)(F)F)cc1)n2CCOC (stereo not given),0,0,0,0,0,-,-
COc1ccc(CNc2nc(C)cc(C)c2C#N)cc1,0,0,29.0,0,0,40.4,26.2
CCCCOc1ccc(C(=O)NC2CCCCN(Cc3cccc(C(F)(F)F)c3)C2=O)cc1 (stereo not given),-,-,-,0,-,-,-
O=C(Nc1cccc(-c2cn3ccccc3n2)c1)C1CC1,0,0,36.0,0,0,112.4,87.5
CSc1ncccc1C(=O)NCC12CC3CC(CC(C3)C1)C2,0,0,0,0,0,-,-
CCCCn1c(=O)[nH]c(=O)c2c1nc(-c1cccc(OC)c1)n2C,0,0,0,0,0,-,-
COC(=O)c1cc(NC(=O)CN(C)Cc2ccccc2)cc(C(=O)OC)c1,0,0,35,0,0,0,22
O=C(NCc1ccccc1)[C@@H]1CCCN1C(=O)[C@H]1CCCN1C(=O)c1ccc(F)c(C(F)(F)F)c1,-,-,-,0,-,-,-
CC(=O)Nc1nc2ccc(-c3nc4ccccc4o3)cc2s1,0,0,104.8,0,0,92.4,75.2
SMILES,MazEF act,GDH-TPI counter-1,FBA Mtb inh,CCHFV vOTU inh,Mtb betalactam,Mtb FBA confirm,GDH-TPI counter-2
COc1ccc2c(c1)CCCN2C(=O)C1CCCN(S(=O)(=O)c2cccs2)C1 (stereo not given),-,-,-,0,-,-,-
Cc1ccc(C)c(OCc2ccc(C(=O)Nc3ccc([N+](=O)[O-])cn3)o2)c1,0,0,0,0,0,-,-
O=C(Cc1ccccc1)NC1(O)C(=O)c2ccccc2C1=O,0,0,0,0,0,-,-
COc1ccc(-c2cc(C(=O)NCCN3CCOCC3)c3cc(C(C)C)ccc3n2)cc1,0,0,42,0,0,160,153
CCOC(=O)c1sc2nc(C(C)C)c3c(c2c1N)CCC3,0,0,28.8,0,0,95.8,82.2
CCOC(=O)Cn1c(C)cc(COC)c(C#N)c1=O,0,0,0,0,0,-,-
Cc1nc2c(C(=O)N3CCC4(CC3)OCCO4)cnn2c(C)c1Cc1cccc(Cl)c1,0,0,31,0,0,+,192
COCc1cc(C)[nH]c(=O)c1C#N,0,0,66,0,0,53,41
CC12CCC(=O)N1c1c(sc3nc(N4CCOCC4)c4c(c13)CCCC4)C(=O)N2 (stereo not given),0,0,63,0,0,122,113
CCOC(=O)C1=C(CSc2nc(CC)c(C)cc2C#N)OC(N)=C(C#N)C1c1ccccc1 (stereo not given),0,0,0,0,0,-,-
CC1(C)OC(c2ccccc2)=C/C(=C/C=Nc2ccccc2)O1,0,0,0,0,0,-,-
CS(=O)(=O)c1ccc2nc(NC(=O)c3ccc(Cl)cc3)sc2c1,0,0,0,0,0,-,-
CCOc1ccc(-c2cn3ccccc3n2)cc1,0,0,43.8,0,0,115.8,69.4
CCc1ccc2c(COC(=O)CNS(=O)(=O)c3ccc(NC(C)=O)cc3)cc(=O)oc2c1,0,0,0,0,0,-,-
CCOC(=O)c1cn2nc(Oc3ccc(C#N)cc3)ccc2n1,0,0,96.3,0,0,0,0
COC(=O)C1=C(C)NC2=C(C(=O)CC(C)(C)C2)C1c1cn(Cc2ccc(Br)cc2)nc1-c1ccccc1 (stereo not given),0,0,0,-,0,-,-
COC(=O)[C@]12C[C@H](CC(=O)N3CCN(C(=O)C4CC4)CC3)C(=O)N(Cc3ccc(Cl)cc3Cl)C1=C[C@H](C1CCCC1)O[C@@H]2C,-,-,-,0,-,-,-
CCn1c(-c2cc(-c3ccc(C)cc3)nc3ccccc23)n[nH]c1=S,0,0,0,0,0,-,-
Cc1cc(F)ccc1C(O)c1ncc(-c2cccc3ccccc23)[nH]1 (stereo not given),-,0,31.1,0,-,0,0
COc1c(/C=N/NC(=O)c2ccccc2O)c(CCN(C)C(C)=O)cc2c1OCO2,0,0,0,0,0,-,-
COc1cc2cc(C(=O)O)n(C)c2c(OC)c1OC,0,0,59,0,0,68,61
O=C(Nc1nc2ccccc2n1Cc1ccc(Cl)cc1)c1ccco1,0,0,0,0,0,-,-
O=C(COc1ccc2c3c(c(=O)oc2c1)CCCC3)N[C@@H](Cc1ccccc1)C(=O)O,0,0,59.4,0,0,0,0
CCCN(CCC)CCNC(=O)c1cc2c(=O)n(C)c3ccccc3c2n1C,0,0,30,0,0,0,0
CC(=O)Nc1ccc(NC(=O)C(C)OC(=O)c2ccccc2NS(=O)(=O)c2cccs2)cc1 (stereo not given),0,0,0,0,0,-,-
CC(C)(C)c1ccc(-c2nnc(SCc3ccccc3)n2Cc2ccco2)cc1,-,-,-,0,-,-,-
CC[C@]12c3[nH]c4cc(-c5ccco5)ccc4c3CCN1C(=O)[C@@H](CC(=O)NCc1ccco1)C[C@@H]2C(=O)N1CCN(C(=O)c2ccco2)CC1,0,0,0,0,-,-,-
O=C(c1ccccc1)n1ccc2ccc(-c3ccc4ccn(Cc5ccccc5)c4c3)cc21,-,-,-,0,-,-,-
CCCc1cc(=O)oc2cc(C)cc(OC(C)C(=O)NCCCN3CCOCC3)c12 (stereo not given),0,0,80,0,0,0,0
